Bioassay records as filed in PubChem BioAssay.
Rows were chosen to be rich in hits. Some 9% of all compounds tested hit in one or more screens of this group.
HTT ATP protect – protects HTT-Q103 PC12 cells, measured by ATP; PC12 HTT-Q103 induced, cytoprotection, ATP luminescence, 40 h; Potency, µM (series often up to 56.4 µM), actives largely listed as activators; actives 0.14% (n = 230,000); AID 1471; also: nearly all actives have a fitted effect of over 45% in size
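Stable PC12 Q103-GFP cells in serum-supplemented, phenol red-free DMEM; induction by tebufenozide at 100 nM final; compound dose series; cell viability quantified luminescently from ATP.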
HPGD block – blocks human HPGD enzyme activity; Potency, µM, actives largely listed as inhibitors; actives 4.3% (n = 150,000); AID 894; purified HPGD, NADH fluorescence kinetic, PGE2 substrate; active = well fitted inhibition curve with a large enough effect, not every such curve was filed as active; inconclusive = small, poorly fitted or top-dose-only effect, or another doubt; inactive = no such curve, though single readings can be large or run the other way
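NADH formation kinetics: reaction with 30 uM PGE2 and 1 mM NAD+ (final), 20 nM enzyme, Tris-HCl pH 8 with Tween 20, after 15 min compound preincubation at room temperature. Fluorescence change, last versus first of five reads.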
ALDH1A1 block – ALDH1A1 (human) enzyme inhibition. P00352. Purified ALDH1A1, NADH fluorescence, propionaldehyde substrate. Potency, µM (top dose mostly 75.3 µM), most hits filed as inhibitors. actives 7.3% (n = 220,000). AID 1030; active = well fitted inhibition curve with a large enough effect, not every such curve was filed as active; inconclusive = small, poorly fitted or top-dose-only effect, or another doubt; inactive = no such curve, though single readings can be large or run the other way
Target sequence (P00352 whole entry, looked up): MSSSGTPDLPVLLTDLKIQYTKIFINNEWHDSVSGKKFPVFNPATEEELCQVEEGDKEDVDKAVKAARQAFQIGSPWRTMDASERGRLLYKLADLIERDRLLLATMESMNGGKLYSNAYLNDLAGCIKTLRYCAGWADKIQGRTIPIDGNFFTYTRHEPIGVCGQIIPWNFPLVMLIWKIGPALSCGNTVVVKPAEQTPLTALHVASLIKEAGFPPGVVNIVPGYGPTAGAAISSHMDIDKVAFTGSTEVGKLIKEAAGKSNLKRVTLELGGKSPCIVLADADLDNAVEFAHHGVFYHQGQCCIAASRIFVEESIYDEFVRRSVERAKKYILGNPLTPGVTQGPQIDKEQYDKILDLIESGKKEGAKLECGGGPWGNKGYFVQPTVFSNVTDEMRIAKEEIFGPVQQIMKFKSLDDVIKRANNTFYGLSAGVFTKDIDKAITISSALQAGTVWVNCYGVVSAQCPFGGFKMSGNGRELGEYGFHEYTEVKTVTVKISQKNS
Luc counter – counter-screen: inhibitors of Kinase-Glo firefly luciferase; AID 1379; actives 0.28% (n = 200,000); Kinase-Glo luciferase, ATP luminescence, 8 min; Potency, µM (top dose mostly 38.3 µM), usual class: inhibitors; also: nearly all actives have a fitted effect of over 60% in size
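Recombinant Kinase-Glo luciferase, 10 uM ATP (linear range), luciferin; imidazole pH 7.2 / KCl / MgCl2 / Tween / BSA buffer; 8 min RT; luminescence.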
Lamin A splicing – changes lamin A minigene splicing in HeLa cells; HeLa LMNA splicing GFP/RFP minigene ratio, 48 h; actives 0.01% (n = 200,000); Potency, µM (series often up to 46.1 µM), usual class: inhibitors; active = well fitted inhibition curve with a large enough effect in the signal ratio, with a control signal flat, not every such curve was filed as active; inconclusive = small, poorly fitted or top-dose-only effect, or effect the other way, or a change in a side signal; the % refers to the signal ratio
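S3 HeLa stable clones carrying a lamin A-EGFP splicing minigene plus DsRed2 were seeded at 600 cells/well in Opti-MEM with 2% FBS, pin-dosed and incubated 48 h at 37°C. Acumen cytometry (488 nm) gave the GFP/RFP total-intensity ratio.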
HTT aggregate – inhibitors of mutant huntingtin aggregate formation in PC12 cells. Potency, µM (series often up to 46.1 µM), actives largely listed as inhibitors. PC12 HttQ103-GFP aggregates, Acumen cytometry, 40 h. actives 1.1% (n = 220,000); also: nearly all actives have a fitted effect of over 60% in size
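Quantitative HTS on tebufenozide-induced (100 nM) PC12 cells stably expressing polyQ103 Huntingtin exon 1–GFP. Reduction of bright GFP aggregates, detected by laser scanning cytometry after lysis, identified actives across the titration.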
Each line names hits and unclear results; the compound was inactive in the other large screens. Unless noted, calls follow the shape of the dose curve; as a rule, active = well fitted curve in the direction sought with a large enough effect; inconclusive = small, poorly fitted or top-dose-only effect, or another doubt; inactive = no such curve, though single readings can be large; an effect the other way counts as inactive or inconclusive.

COc1cc2c(cc1NC(C)=O)CCCC2	none
COc1ccccc1NC(=S)N(Cc1ccc(Cl)cc1)CC1CCC(C(=O)O)CC1 (centres undefined)	HTT ATP protect inconclusive (no result: HPGD block)
O=Nc1ccc(NOC(=O)c2ccccc2Br)cc1	HPGD block 28.2µM, ALDH1A1 block 12.6µM, Luc counter inconclusive (no result: HTT ATP protect)
Cn1c(SCC(=O)N2CCCc3ccccc32)nnc1-c1ccco1	HTT aggregate inconclusive (no result: HPGD block, Luc counter)
Nc1c(S(=O)(=O)O)cc(Nc2ccc(Nc3nc(Cl)nc(Nc4ccc(S(=O)(=O)O)cc4)n3)c(S(=O)(=O)O)c2)c2c1C(=O)c1ccccc1C2=O	HPGD block 16µM, Luc counter inconclusive, Lamin A splicing inconclusive (no result: HTT aggregate)
Clc1cccc(NCc2ccccc2)n1	none (no result: HPGD block)
O=C(CCC1CCCN(C(=O)Cn2cnnn2)C1)NCc1ccc(F)c(F)c1 (centres undefined)	none (no result: HPGD block, Luc counter, Lamin A splicing)
COc1ccc(/C=C/C(O)=C(\C#N)c2nnc(N3CCOCC3)n2-c2ccccc2)cc1OC	ALDH1A1 block 13µM (no result: HPGD block, Lamin A splicing)
COC(=O)c1c[nH]n2c(=O)c(Cl)c(C)nc12	none (no result: HTT ATP protect)
Cc1ccc(N=C2CSC(=O)N2)cc1	none (no result: HTT ATP protect, HPGD block, Lamin A splicing)
O=C(C1=C[C@@H](c2ccccc2)C[C@@H](OCc2ccc(CO)cc2)O1)N1CCCCCCC1	ALDH1A1 block 25.1µM (no result: HPGD block, Luc counter, Lamin A splicing)
CCO[C@H]1OC(C(=O)N2CCN(Cc3ccccc3)CC2)=C[C@@H](c2ccccc2)[C@@H]1CCCO	none (no result: HPGD block, Luc counter, Lamin A splicing)
CCCCN(C)C(=O)C1CCN(C/C(C)=C/c2ccccc2)CC1	none
CSc1ccccc1-n1nnnc1SCc1ccccc1	ALDH1A1 block 7.1µM, Lamin A splicing inconclusive, HTT aggregate inconclusive
COc1ccc(-c2csc(NC(=O)CN3C(=O)CCC3=O)n2)cc1OC	HPGD block 28µM
CCSc1nnc(NC(=O)c2cc(C)nc3ccccc23)s1	HPGD block 28.2µM
O=C1c2ccccc2C(=O)c2c1oc(C(F)(F)F)c2C(=O)c1ccccc1	ALDH1A1 block inconclusive, Lamin A splicing inconclusive, HTT aggregate 5.01µM
COc1cccc(S(=O)(=O)Nc2ccc(C(=O)Nc3ccncc3)cc2)c1	Lamin A splicing inconclusive
O=C(CSc1nc2nn(-c3ccccc3)c(=O)c-2c2n1CCCCC2)NCCc1ccccc1	none (no result: HPGD block)
Cc1ccc(C)c(N2C(=O)CC(N3CCN(Cc4ccc5c(c4)OCO5)CC3)C2=O)c1 (centres undefined)	ALDH1A1 block inconclusive
CN(C)CCOc1nc(-c2ccccc2)nc2c1oc1ccccc12	Lamin A splicing inconclusive, HTT aggregate 22µM
COc1cc(C(=O)NCCc2ccc3c(c2)OCCO3)ccc1OCC(=O)N1CCOCC1	ALDH1A1 block 22µM
COc1cccc(S(=O)(=O)Nc2cccc(C(=O)N3CCCCCC3)c2)c1	ALDH1A1 block 14µM, Lamin A splicing inconclusive (no result: HTT ATP protect)
O=c1nc2n(c3c4c(sc13)CCC4)CCC2	ALDH1A1 block 17.8µM
O=C(NCCC1=CCCCC1)C(=O)NCC1OCCCN1S(=O)(=O)c1cc(F)ccc1F (centres undefined)	none (no result: HPGD block)
COc1ccc(Oc2nnnn2-c2ccccc2)cc1	ALDH1A1 block 7.9µM
Cn1c(SCC(=O)Nc2ccccc2-c2ccccc2)nnc1-c1ccco1	ALDH1A1 block 8.9µM
COc1cccc(S(=O)(=O)Nc2ccc(C(=O)NCc3ccco3)cc2)c1	HPGD block inconclusive, ALDH1A1 block 28µM
CCC(=O)N1CCc2cc(Br)cc(S(=O)(=O)CCC(=O)NCCc3ccc(C)cc3)c21	none (no result: HTT ATP protect, HPGD block, ALDH1A1 block, Luc counter, HTT aggregate)
Cc1cccc(NC(=S)NC(NC(=O)OCc2ccccc2)C(Cl)(Cl)Cl)c1 (centres undefined)	Lamin A splicing inconclusive, HTT aggregate inconclusive
CCN(CC)S(=O)(=O)c1ccc(C(=O)Nc2ccc(Cc3ccncc3)cc2)cc1	ALDH1A1 block inconclusive (no result: HPGD block, Lamin A splicing)
COc1ccc(CCN/C=C2/CC(=O)NC2=O)cc1OC	none
O=C(NNS(=O)(=O)c1ccc(Cl)cc1)c1cnn(-c2ccccc2)c1-n1cccc1	ALDH1A1 block 2µM
CC1=C(/C=C/C(C)=C/C=C/C(C)=C\CO)C(C)(C)CCC1	ALDH1A1 block 25.1µM (no result: HPGD block, Luc counter, Lamin A splicing, HTT aggregate)
